About 2,000 (36%) of roughly 5,500 compounds were called active. About 18% were inconclusive and are not listed. No stated cut-off is given here; in the data, active means normalized growth mostly below about 0.91 (no sharp cut-off); inconclusive means no clear call, values can overlap the other calls; inactive means mostly above about 0.92. This is one part of the list.
Test: chemical genetic growth profiling, strain panel (AID 1159580);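 further: tested at 20 µM; growth read once vehicle control cultures reached saturation at 30 °C; 1 = growth at the plate median or of vehicle wells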
Details: S. cerevisiae deletion strains, growth OD

Measured: normalized growth

O=c1oc2cc(O)ccc2s1
active: locus YCL029C, strain bik1, stronger effect = lower value 0.899 | locus YDR101C, strain arx1, stronger effect = lower value 0.899 | locus YDR318W, strain mcm21, stronger effect = lower value 0.911
inactive: locus YAL013W, strain DEP1, stronger effect = lower value 0.999 | locus YAL021C, strain ccr4, stronger effect = lower value 1.06 | locus YAL026C, strain drs2, stronger effect = lower value 1 | locus YAL030W, strain snc1, stronger effect = lower value 0.995 | locus YBL061C, strain skt5, stronger effect = lower value 1.01 | locus YBR009C, strain hhf1, stronger effect = lower value 0.972 | locus YBR021W, strain FUR4, stronger effect = lower value 1.03 | locus YBR023C, strain chs3, stronger effect = lower value 1.01 | locus YBR171W, strain sec66, stronger effect = lower value 1.02 | locus YBR229C, strain ROT2, stronger effect = lower value 0.966 | locus YBR231C, strain swc5, stronger effect = lower value 0.965 | locus YBR279W, strain paf1, stronger effect = lower value 0.999 | locus YCL011C, strain gbp2, stronger effect = lower value 0.988 | locus YCL016C, strain dcc1, stronger effect = lower value 0.993 | locus YCL061C, strain MRC1, stronger effect = lower value 0.997 | locus YCL069W, strain vba3, stronger effect = lower value 1.01 | locus YCR088W, strain abp1, stronger effect = lower value 1.01 | locus YDL005C, strain med2, stronger effect = lower value 1.04 | locus YDL035C, strain GPR1, stronger effect = lower value 0.945 | locus YDL040C, strain nat1, stronger effect = lower value 1 | locus YDL074C, strain BRE1, stronger effect = lower value 0.962 | locus YDL101C, strain DUN1, stronger effect = lower value 0.967 | locus YDL134C, strain PPH21, stronger effect = lower value 0.972 | locus YDL185W, strain tfp1, stronger effect = lower value 0.955 | locus YDL192W, strain arf1, stronger effect = lower value 0.954 | locus YDR001C, strain nth1, stronger effect = lower value 1.01 | locus YDR069C, strain doa4, stronger effect = lower value 0.998 | locus YDR137W, strain rgp1, stronger effect = lower value 1.02 | locus YDR150W, strain NUM1, stronger effect = lower value 0.993 | locus YDR159W, strain sac3, stronger effect = lower value 0.941 | locus YDR162C, strain NBP2, stronger effect = lower value 0.968 | locus YDR195W, strain ref2 1.12 | locus YDR297W, strain sur2, stronger effect = lower value 1.01 | locus YDR334W, strain swr1, stronger effect = lower value 1.01 | locus YDR335W, strain msn5, stronger effect = lower value 0.99 | locus YDR388W, stronger effect = lower value 0.947 | locus YDR392W, strain spt3, stronger effect = lower value 0.953 | locus YDR502C, strain sam2, stronger effect = lower value 0.934 | locus YEL003W, strain gim4, stronger effect = lower value 0.999 | locus YEL037C, strain rad23, stronger effect = lower value 0.998 | locus YEL061C, strain CIN8 (second series), stronger effect = lower value 1.01 | locus YEL061C, strain CIN8, stronger effect = lower value 0.98 | locus YER015W, strain faa2, stronger effect = lower value 0.975 | locus YER016W, strain bim1, stronger effect = lower value 0.989 | locus YER110C, stronger effect = lower value 0.968 | locus YER111C, strain swi4, stronger effect = lower value 0.996 | locus YER155C, strain BEM2 (second series), stronger effect = lower value 0.988 | locus YER155C, strain BEM2, stronger effect = lower value 0.973 | locus YER167W, strain BCK2, stronger effect = lower value 0.965 | locus YFR010W, strain ubp6, stronger effect = lower value 0.978 | locus YGL078C, strain dbp3, stronger effect = lower value 0.96 | locus YGL086W, strain mad1, stronger effect = lower value 0.932 | locus YGL167C, strain pmr1, stronger effect = lower value 1.02 | locus YGL173C, strain kem1, stronger effect = lower value 0.967 | locus YGL227W, strain vid30, stronger effect = lower value 1 | locus YGL240W, strain doc1, stronger effect = lower value 0.967 | locus YGL248W, strain PDE1, stronger effect = lower value 0.985 | locus YGL253W, strain hxk2, stronger effect = lower value 1 | locus YGR078C, strain PAC10, stronger effect = lower value 0.969 | locus YGR135W, strain pre9, stronger effect = lower value 0.898 | locus YGR229C, strain SMI1, stronger effect = lower value 0.965 | locus YGR252W, strain gcn5, stronger effect = lower value 0.956 | locus YHR013C, strain ard1, stronger effect = lower value 1.1 | locus YHR027C, strain rpn1, stronger effect = lower value 0.998 | locus YHR030C, strain SLT2, stronger effect = lower value 0.983 | locus YHR079C, strain IRE1 (second series), stronger effect = lower value 0.942 | locus YHR094C, strain hxt1, stronger effect = lower value 0.966 | locus YHR129C, strain ARP1, stronger effect = lower value 0.966 | locus YHR142W, strain chs7, stronger effect = lower value 1.04 | locus YHR200W, strain rpn10, stronger effect = lower value 0.927 | locus YIL066C, strain RNR3, stronger effect = lower value 0.946 | locus YIL073C, strain SPO22, stronger effect = lower value 0.996 | locus YIL125W, strain kgd1, stronger effect = lower value 0.982 | locus YIR030C, strain dcg1, stronger effect = lower value 0.962 | locus YJL092W, strain hpr5, stronger effect = lower value 0.988 | locus YJL095W, strain BCK1 (second series), stronger effect = lower value 1.02 | locus YJL095W, strain BCK1, stronger effect = lower value 0.933 | locus YJL115W, strain asf1, stronger effect = lower value 1.03 | locus YJL129C, strain trk1, stronger effect = lower value 1.03 | locus YJL134W, strain LCB3, stronger effect = lower value 0.976 | locus YJL154C, strain vps35, stronger effect = lower value 1.02 | locus YJL164C, strain tpk1, stronger effect = lower value 1.01 | locus YJL166W, strain qcr8, stronger effect = lower value 0.99 | locus YJL168C, strain set2, stronger effect = lower value 0.961 | locus YJL187C, strain SWE1 (second series), stronger effect = lower value 0.952 | locus YJL187C, strain SWE1, stronger effect = lower value 1

Source: PubChem BioAssay AID1159580 (chemical genetic matrix, 2015)
